This is part of a sample that, as a whole, favours compounds with a hit. Of some 83,000 tested, about 20% had one in any assay.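 Step 1: grow cells in 96-well plates. Step 2: add test compound at a single concentration. Step 3: incubate 48 h. Step 4: record percent growth.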 Values without a mark were called inactive. Activity calls are given as the source filed them. Rule for the calls: active = growth percent below 10; inactive = the rest.
What was measured:
Assay in all cases: NCI-60 one-dose screen, 48 h (100 = growth as untreated, 0 = no growth, -100 = all killed)
Settings in all cases: 10 µM unless noted
DU-145 prostate = test system: DU-145 prostate
K-562 leukemia = test system: K-562 leukemia
MALME-3M melanoma = test system: MALME-3M melanoma
MDA-MB-231 breast = test system: MDA-MB-231 breast
RXF 393 renal = test system: RXF 393 renal
SF-268 CNS = test system: SF-268 CNS
SF-295 CNS = test system: SF-295 CNS
SF-539 CNS = test system: SF-539 CNS
UACC-257 melanoma = test system: UACC-257 melanoma
M14 melanoma = test system: M14 melanoma

| Compound | growth (DU-145 prostate) | growth (K-562 leukemia) | growth (MALME-3M melanoma) | growth (MDA-MB-231 breast) | growth (RXF 393 renal) | growth (SF-268 CNS) | growth (SF-295 CNS) | growth (SF-539 CNS) | growth (UACC-257 melanoma) | growth (M14 melanoma) |
| --- | --- | --- | --- | --- | --- | --- | --- | --- | --- | --- |
| COc1cc2cn3c4ccc(O)cc4[nH]c(=O)c3c2cc1OC | 3.02% (active) | 3.94% (active) | 1.16% (active) | 30.9% | 26.8% | 18.1% | -11% (active) | 5.31% (active) | -10.1% (active) | 3.61% (active) |
| Cc1cc2c(-c3nc4ccccc4n3C)c(O)c(O)cc2c(O)c1-c1c(C)cc2c(-c3nc4ccccc4n3C)c(O)c(O)cc2c1O | 43.5% | 37.5% | 86.1% | 57.3% | 62.7% | 38.5% | 26% | 22.1% | 82.9% | 34.9% |
| COc1nc(OC)nc(-c2cc(C(=O)c3ccc(Br)cc3)n3cc(C)cc(C)c23)n1 | 76.3% | 91.1% | 54.1% | 49.8% | 11.9% | 55.4% | 48.7% | 26.2% | 94.8% | 90.3% |
| CCCCCCCCC1OC1CCCCCCCC(=O)O (stereo not given) | 116% | 116% | 90.1% | 94.6% | 101% | 107% | 97.4% | 93.5% | 95.3% | 105% |
| CCCCCCCCc1ccc(OCCOCC[N+](C)(C)CC)cc1 (tested in a mixture with another compound) | 64.5% | 22.8% | -19.9% (active) | 22.2% | 50.3% | 23% | 97.2% | 18.4% | 12.9% | 44.5% |
| Cn1cnc2nc[nH]c2c1=S | 112% | 103% | 98.8% | 96.3% | 110% | 107% | 99.4% | 110% | 96.5% | 105% |
| COc1ccc(-c2nnc(SCC(=O)Nc3ccc(C(=O)/C=C/c4cc(OC)c(OC)c(OC)c4)cc3)n2-c2ccccc2)cc1OC | -29.4% [100 µM] (active) | 31.4% [100 µM] | -33.4% [100 µM] (active) | -44.6% [100 µM] (active) | -24.7% [100 µM] (active) | -52.2% [100 µM] (active) | -86.2% [100 µM] (active) | 1.43% [100 µM] (active) | 22.1% [100 µM] | 1.87% [100 µM] (active) |
| Cc1ccc(CC(=O)O)c(C)c1 | 107% | 104% | 110% | 105% | 121% | 96.3% | 97.1% | 106% | 91.7% | 102% |
| Cc1ncc(C(=O)Nc2ccc(CN3CCN(C)CC3)c(C(F)(F)F)c2)cc1C#Cc1c(N)ncc2ccccc12 | -87.8% (active) | -73.2% (active) | -84.9% (active) | -96.6% (active) | -93.9% (active) | -54.4% (active) | -90.5% (active) | -98.5% (active) | -86% (active) | -86.1% (active) |
| COC1NC(Cl)=C(C#N)C(C#N)(C#N)C1(C)C (stereo not given) | 94.2% | 77.1% | 146% | 88.6% | 3.25% (active) | 122% | 115% | 92.3% | 102% | 59.1% |
| CC1C(=O)CCCC1=O | 124% | 103% | 98.4% | 101% | 134% | 112% | 104% | 98.9% | 108% | 111% |
| Cc1cc2cn3c4ccc(O)cc4nc(N)c3c2cc1C | 4.25% (active) | -14.9% (active) | 39.6% | 27.3% | 41.1% | 12.9% | 1.42% (active) | 11.4% | 53.1% | 4.96% (active) |
| COC(=O)c1ccc2[nH]c(O)c(C(=Nc3ccc(N(C)C(=O)CN4CCN(C)CC4)cc3)c3ccc(CCO)cc3)c2c1 | 80.4% | 8.34% (active) | 19% | 31.2% | 30% | 29.6% | 93.2% | 28% | 77.6% | 57.3% |
